Among all 53,000 sequences or so, about 3,700 (7%) were called active. Shown is part of a subset that was picked to be rich in actives. A number with no mark means an inactive call.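 Rule for the calls: active = gene knockdowns whose robust z-score for IL-1 alpha signal is at least 2 or at most -2, so actives lie on both sides; inactive = the rest.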
assay: Components of the Cytosolic LPS Sensing Pathway: Gene Identification via Genome-wide siRNA Screen; conditions: RAW264.7 macrophages, IL-1a HTRF, actives lie on both sides, screened at 100 nM (by protocol), cells primed 5 h with Pam3CSK4 first;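 note: robust z of the log signal after scaling to non-targeting control siRNA wells of the plate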
Summary of the method: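 Three distinct siRNAs per gene were tested singly at 100 nM in RAW264.7 macrophages. Following Pam3CSK4 priming and 24 hour LipidA transfection, IL-1a secretion was read by HTRF.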

Row | Sequence | z-score
1 | GGACUAAAUGGUCAAGAUUTT against Rbm8a | -2.74 (active)
2 | CCUUUUGAUGCAUCCCGUCTT against Bpifb3 | 0.709
3 | GGCAUCUCUUCCAAGUUGGTT against Mzt1 | 1.69
4 | GCGCAAACUUUAAUAACACTT against Zkscan1 | 0.604
5 | GGCUCUAUGUUUAUAAUGATT against Olfm5 | -2.07 (active)
6 | GCCUGUCUGCCUUUGCUUCTT against H4c9 | 2.47 (active)
7 | CGAUGCAAAAAGAAUAGACTT against Mark1 | 0.673
8 | GGAAGCUAUGAACAAUACATT against Sulf2 | 0.00856
9 | GGCAGUCAAUAGUGGCCUGTT against Bcor | 1.12
10 | CGGUAUCUUGGUCAACCUGTT against Naaa | 0.955
11 | GGUCUUCAAGAACUGUAGCTT against Bcl11b | 1.09
12 | CCGCAUGAACUUCCUACAGTT against Ugt1a1 | 1.2
13 | GCCGUGUUCAUGAAUAAACTT against Glce | -0.392
14 | GGAGGAGAGAACAAAAUGUTT against Itgb1bp2 | 0.839
15 | GGCUGUGACUCUGGAUUUGTT against Bdh1 | -0.985
16 | GGCUAUAGGUUUCUGGGAATT against Fzd6 | 4.94 (active)
17 | GGAAUUCCCAAGAGAAGGATT against Gk | -5.27 (active)
18 | CCACUGCACUGUAAAUCAATT against Glrx5 | -1.41
19 | CGCAUGAUAACUAGAGAAUTT against Slitrk3 | -0.269
20 | GGGUGGACCUUCGGAAUUATT against Mrpl23 | 1.52
21 | GGAAGAACUCAAGAGGGAATT against Plpp2 | -0.775
22 | CCACUAAAAUCUUACUGGATT against Scn7a | 0.671
23 | GGCCAUCACUAUUAGCCUCTT against Vmn1r70 | -0.214

Row | Sequence | z-score
24 | GGGCUACAGCAUGUAUGAGTT against Zc3h4 | 0.814
25 | GGAUUCAGCAAAUGCUUCCTT against Rcor3 | 2.31 (active)
26 | GCCAUCCUUCCAUUUAAGATT against Wdyhv1 | -0.478
27 | GGUUGCUAUGAUUUUUGUUTT against Itsn1 | 0.52
28 | GGUGCUAAAAAUGAGCCUUTT against Urm1 | -1.66
29 | CCGCGUCUGUAUUUGAUAUTT against Sccpdh | 1.68
30 | GCUGGGUCAAACAUGACGUTT against Klhl17 | 0.452
31 | GGCUGCUUUACUGAAGUAATT against C2cd6 | 1.29
32 | GGUACGAAGGAAAAUUUACTT against 2810407A14Rik | 2.72 (active)
33 | GCCAACCUGAAACCAUCUATT against Ptprg | 0.0567
34 | GGCAACACUGUGGCUAAGUTT against Ankrd13d | 2.74 (active)
35 | CCUGCUCAACGGAGACCAUTT against Hmx3 | 3.47 (active)
36 | CCACAAGCAGUGCUCUUUCTT against Cyp3a13 | -2.08 (active)
37 | CCUCACCAGGUAAAUUUUUTT against Ro60 | -1.25
38 | GGAAAUAUGGCAAGAAUUUTT against Rgs7 | 0.781
39 | GGCAGAAACAGUCCUUGUUTT against Gfra4 | -1.54
40 | GUCAUCAAUCAAGUCUUGATT against Olfr1408 | -0.0822
41 | CGACAAGAAGACUUCGAAUTT against Mnt | -1.28
42 | GGUCUCGAAUGUAUGGUGCTT against Bicc1 | 1.14
43 | GGCUGUCAGUGUUUACAGGTT against Srd5a1 | -0.247
44 | GCACCUCUCUACAUUACUGTT against Igflr1 | -0.0949
45 | GCACAAAAUUCACUGUUAGTT against Olfr112 | 0.965
46 | GGCCAGGUAACUCUUACAATT against Trpv1 | 1.12

Row | Sequence | z-score
47 | GGGACACAUACUGUAGUAUTT against Pspc1 | 0.00343
48 | GGAUAUCAAGGGAUCAGACTT against Chchd4 | 0.00163
49 | GGAAGCAAUGAUCAAUUAUTT against Ppp2r3c | 0.752
50 | GACCACAAUAUUGAGGAUCTT against Zfp119b | -0.329
51 | GGCUUCAAAGCAUGACCAGTT against Ccr1 | -0.528
52 | GGGCUACCUCAGUUUAAACTT against Spic | 0.763
53 | CCACAAUUUUUUCUGCCUCTT against Olfr492 | -0.694
54 | CCAAAUUCAUUCUAGCUCGTT against Klf6 | -0.597
55 | GGACAAAGAUGAAUAUGUGTT against Spag6l | -0.34
56 | CCCUACUGUAUUAGAAAACTT against Dnph1 | 2.1 (active)
57 | CGUGAAGAUUGACGUGUUUTT against Pcyox1 | 1.06
58 | GGACAUGGAGAAAAAGUACTT against Styk1 | 0.547
59 | GGGUCUCUAUGGAAUCAAUTT against Ldha | 2.83 (active)
60 | CCUAGGUUUGAAGACUCCCTT against Asphd2 | -2.03 (active)
61 | GGACUGUGCAACUUUGUGGTT against Timp3 | -0.634
62 | GCUUUUGUGACUCUGCUGATT against Raver1 | -1.41
63 | CCAUUUUUGCUCAAUUUGCTT against Eif1ax | -0.943
64 | GGUUAUAAACCAGAAGAGUTT against Mill2 | 0.807
65 | CGGUUUACAUUCCUGACUUTT against Plekho2 | 1.42
66 | GGAGCUGAGCAGUGAUGAATT against Snx29 | -2.08 (active)
67 | GGUUUUCUAUGGAAGAGAUTT against Igdcc4 | 0.835
68 | CGUUUGAUGAGACCAUGUATT against Vwf | -0.459
69 | GUGCAACGUGAGCAAUACGTT against Selenbp2 | -0.417

— PubChem BioAssay AID1508600 (Functional Genomics Laboratory (NCATS/FGL), 2020)
